Data on 13 molecules can be found in PubChem BioAssay (NCI).

The panel holds about 83,000 compounds, 20% with a hit somewhere; the sample as a whole holds those more often.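 Results are percent growth after 48 hours of single-concentration exposure. 100 means growth as in untreated cells, lower positive values show inhibition; negative values down to -100 show cell death.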 Values without a mark were called inactive. Active and inactive are the calls of the source. The calls were made as follows: active = growth percent below 10; inactive = the rest.

Test systems include HCT-15 colon; HT29 colon; SNB-75 CNS; SNB-19 CNS; U251 CNS; PC-3 prostate; SK-MEL-5 melanoma; UACC-62 melanoma; LOX IMVI melanoma; SK-MEL-28 melanoma.
Holding throughout (test): NCI-60 one-dose screen, 48 h (100 = growth as untreated, 0 = no growth, -100 = all killed)
What all share (conditions): 10 µM unless noted

In the case of `O=C1Nc2ccc(F)cc2C12Nc1cc(Cl)ccc1S2` (stereo not given), the growth in the test with HCT-15 colon is 82.3%; in the test on HT29 colon, 103%; with SNB-75 CNS, 70.9%; in the test on SNB-19 CNS it was 92.1%; in the test with U251 CNS, 94.6%; with PC-3 prostate, 57.3%. In addition, the growth is 83.4% in the test on SK-MEL-5 melanoma, 75.4% with UACC-62 melanoma, 85.6% with LOX IMVI melanoma and 118% in the test on SK-MEL-28 melanoma.
For the molecule `S=C(Cc1ccc2c(c1)CCCC2)N1CCOCC1`, the growth is 101% in the test on HCT-15 colon; 87.9% in the test with HT29 colon; 95.1% with SNB-75 CNS; 102% with SNB-19 CNS; 95.6% with U251 CNS; 97.8% with PC-3 prostate. The growth with SK-MEL-5 melanoma is 102%; in the test on UACC-62 melanoma, 95.9%; with LOX IMVI melanoma, 93.2%; in the test on SK-MEL-28 melanoma, 102%.
For `CCCCCCCCCCN(CCCCCCCCCC)CC(=O)c1ccc2cc(Br)c3ccccc3c2c1`, the growth in the test with HCT-15 colon was 64.9%; in the test with HT29 colon it was 3.77% (active); in the test with SNB-75 CNS, 68.7%; with SNB-19 CNS, 88%; in the test on U251 CNS it was -9.35% (active); in the test on PC-3 prostate it was -71.7% (active). In addition, the growth in the test with SK-MEL-5 melanoma is 93.6%; in the test on UACC-62 melanoma it was 93.9%; in the test with LOX IMVI melanoma it was 21.6%; in the test on SK-MEL-28 melanoma, 113%.
Turning to `COc1ccccc1N1C(=O)/C(=C/C2=Cc3ccccc3OC2)SC1=S`, the growth in the test on HCT-15 colon is 65.3%; with HT29 colon it was 99.6%; in the test on SNB-75 CNS it was 97.8%; with SNB-19 CNS, 91.1%; in the test with U251 CNS it was 95.7%; with PC-3 prostate, 77.1%. Moreover, the growth in the test on SK-MEL-5 melanoma is 97.7%; in the test on UACC-62 melanoma, 86%; in the test on LOX IMVI melanoma it was 105%; with SK-MEL-28 melanoma it was 92.8%.
In the case of `CC(=O)[C@@H]1CC[C@]2(COS(=O)(=O)c3ccc(C)cc3)CC[C@]3(C)[C@H](CC[C@@H]4[C@@]5(C)CCCNC(C)(C)[C@@H]5CC[C@]43C)[C@@H]12`, the growth was 32% in the test on HCT-15 colon; 2.18% (active) in the test on HT29 colon; 83.2% in the test on SNB-75 CNS; 91.7% with SNB-19 CNS; 61.8% in the test with U251 CNS; 56.8% in the test with PC-3 prostate. For the same molecule, the growth in the test with SK-MEL-5 melanoma was 76.2%; with UACC-62 melanoma it was 58.9%; with LOX IMVI melanoma it was 14%; in the test on SK-MEL-28 melanoma it was 85.6%.
Take `O=C(O)CN1C(=O)CCC1=O`: the growth in the test on HCT-15 colon was 103%; in the test on HT29 colon it was 90.6%; in the test with SNB-75 CNS, 95.3%; in the test on SNB-19 CNS, 108%; with U251 CNS, 105%; in the test on PC-3 prostate, 108%. Further, the growth is 103% in the test on SK-MEL-5 melanoma, 108% in the test with UACC-62 melanoma, 102% in the test on LOX IMVI melanoma and 107% in the test on SK-MEL-28 melanoma.
`Cc1ccc(S(=O)(=O)N/N=C\c2cc(Cl)ccc2O)cc1`: the growth with HCT-15 colon was 81.8%; with HT29 colon it was 103%; in the test on SNB-75 CNS, 88.5%; in the test on SNB-19 CNS, 86.2%; in the test on U251 CNS it was 90.4%; with PC-3 prostate, 93.6%. For the same molecule, the growth with SK-MEL-5 melanoma was 99.6%; with UACC-62 melanoma, 106%; in the test on LOX IMVI melanoma, 88.3%; with SK-MEL-28 melanoma it was 98.3%.
As to `COc1ccc(/C=C/c2c(C(=O)/C=C/c3ccc(F)cc3)c(C)nc3ccccc23)cc1`, the growth is 10.8% in the test on HCT-15 colon; 23.6% in the test with HT29 colon; 52.1% in the test with SNB-75 CNS; 60.9% in the test with SNB-19 CNS; 49.6% in the test on U251 CNS; 41.7% in the test on PC-3 prostate. For the same molecule, the growth in the test on SK-MEL-5 melanoma is 63.4%; in the test on UACC-62 melanoma it was 46.8%; in the test with LOX IMVI melanoma, 19.7%; with SK-MEL-28 melanoma, 55.3%.
For `COC(=O)[C@]12CC[C@@H](C)[C@H](C)[C@@H]1C1=CC[C@@H]3[C@@]4(C)C(C=O)=C[C@@](C)(COS(C)(=O)=O)[C@@H]4C(=O)C[C@@]3(C)[C@]1(C)CC2`, the growth is 21.4% with HCT-15 colon; 26.9% with HT29 colon; 38.7% in the test on SNB-75 CNS; 41.7% with SNB-19 CNS; 26% with U251 CNS; 12% with PC-3 prostate. Further, the growth in the test on SK-MEL-5 melanoma is 63.8%; with UACC-62 melanoma it was 38.6%; in the test on LOX IMVI melanoma, 35.7%; in the test on SK-MEL-28 melanoma, 74.2%.
For the molecule `CC/C=C\C[C@H](O)C/C=C1/C(=O)C=C[C@@H]1C/C=C\CCCCO`, the growth was 2.31% (active) in the test on HCT-15 colon; -39% (active) in the test on HT29 colon; 76.1% in the test on SNB-75 CNS; 55.8% in the test on SNB-19 CNS; -33% (active) in the test on U251 CNS; 0.486% (active) in the test on PC-3 prostate. In addition, the growth with SK-MEL-5 melanoma was 10.5%; with UACC-62 melanoma, -23.3% (active); in the test on LOX IMVI melanoma, -68.9% (active); in the test with SK-MEL-28 melanoma, 16.7%.
As for `CCCCCS(=O)(=O)Nc1ccc(C(=O)O)cc1`, the growth is 109% in the test with HCT-15 colon; 97.2% with HT29 colon; 92.3% in the test on SNB-75 CNS; 106% with SNB-19 CNS; 92.8% with U251 CNS; 102% with PC-3 prostate. The growth with SK-MEL-5 melanoma was 100%; with UACC-62 melanoma, 98.8%; with LOX IMVI melanoma, 99.9%; in the test on SK-MEL-28 melanoma, 111%.
In the case of `OC(c1cccc(-n2ccc(C(F)(F)F)n2)c1)c1cnccc1NC1CCCCCC1` (stereo not given), the growth is -39.2% (active) in the test with HCT-15 colon; -0.162% (active) in the test on HT29 colon; 64.4% in the test with SNB-75 CNS; 71.1% in the test with SNB-19 CNS; -42.6% (active) in the test on U251 CNS; 41.2% in the test with PC-3 prostate. The growth was 33.8% in the test with SK-MEL-5 melanoma, 32.2% in the test on UACC-62 melanoma, -91.4% (active) in the test on LOX IMVI melanoma and -65.3% (active) in the test on SK-MEL-28 melanoma.
On to `COC1=CC(=O)C[C@@H](C)[C@]12Oc1c(Cl)c(OC)cc(OC)c1C2=O`, for which the growth with HCT-15 colon is 76.9%; in the test with HT29 colon it was 104%; with SNB-75 CNS it was 67.8%; in the test with SNB-19 CNS, 95.7%; with U251 CNS it was 92.1%; with PC-3 prostate it was 87.5%. The growth in the test on SK-MEL-5 melanoma was 84.3%; with UACC-62 melanoma, 73.3%; with LOX IMVI melanoma it was 80.8%; with SK-MEL-28 melanoma, 85.7%.
